Measurements: article PMC12864922, “TDP-43 directly inhibits mRNA accumulation in neurites through modulation of mRNA stability”
The full ranking holds about 9,900 sequences; the median of “r (bound/input frequency ratio)” is about 0.7, and the highest 2% start at about 6.5. This is one part of a sample in which the highest values are shown more often than they occur.

B1: ENSMUSG00000029028.179|Lrrc47|115:119 (ssRNA)
RNA: GGGAGUUCUACAGUCCGACGAUCGCUUCGAUAUCCGCAUGCUAACAGAUGCUUCGUGGACUGUGCCUCACACAUGGCCCUGCAGGCUCCAUGUCAGCGUGUCCCACUAUUCAUGUCCCAUCUCUGUGCAUCCUGACUGCGCACAUCCCAUCUCCGCAACACAACGCAUCUGUACCAGCACACAGCUGCCAUCCCUCGAGCCACAGUGCCUGGUCCUAAGGACCCAGCAGCUGCACAGAGGACUUGGUGGCCCCGUGCCUUGCCAUCUGGCUGAGAAGAGAACCAGACCCUCAGCCUUCCCCCUCUCUUGCGGUCGCACUAGUGUGGAAUUCUCGGGUGUCAAGG
B2: ENSMUSG00000058297.511|Spock2 (ssRNA)
RNA: GGGAGUUCUACAGUCCGACGAUCGCUUCGAUAUCCGCAUGCUAAGGAGGCAAAGUUGGUGAGAGUCCUGGGACAUCUUACCCCCAGUGUUCCACAGGAGUCGUGACCACGUGUGAUGGGUGGGCACAGGUCUGCCUUGCUCCAGCCCCCUCCCUUGGUUUCUGUUGGUACCCAUUUGGCUUUUAUCUGCUUUCUGCUUCACCACUAAGUGCGUAGGUGGGGUCUUUUGAUAUCGGCUCCCCAAAGCCCAAGCCCACAGCCCUAGGAGAGAACCAGGGGCCCAUCUUUGACACCUGGGCCAUCACUCUUGCGGUCGCACUAGUGUGGAAUUCUCGGGUGUCAAGG
B3: ENSMUSG00000090935.640|Synj2bp|188:194 (ssRNA)
RNA: GGGAGUUCUACAGUCCGACGAUCGCUUCGAUAUCCGCAUGCUAAGAAUAAAGUAUUUUCCUAGGACUACAUAGUUGGUAAAAGAGAAUCAUGAUUUAAACUCUGGACUAUGGAUGGCAGUAUCAGUAAUAUUCCCUCAUAGCUAGCAGUCCUCAUGCAAGGUCUCUGAACAAAAGCAACGUAUCACCUGCAAAUGCUUGGGUUUCAUCCCAUUCUUAUGGAGUGAGAUGACACACACCCAGCCAGCAACUCUGUCCUUCUAGGUAACUGGUUCAUGCUGAACCUUGAGAUUCACCACUGUCAGCUCUUGCGGUCGCACUAGUGUGGAAUUCUCGGGUGUCAAGG
B4: ENSMUSG00000032194.203|Kank2|47:51 (ssRNA)
RNA: GGGAGUUCUACAGUCCGACGAUCGCUUCGAUAUCCGCAUGCUACUGCACCUUUCUCUAACUGGGGUUCCUUUCUGGCCCCAGGAUCUCACACACGUUCGUGGGGGGAUUUUGUUGUUGUUUCUUUGUUUCUUUUCUUCAUAAAGAAGAAAAAGGAAACAACUUCUAGAUGUGCCUUGCGAUAGGGAGGACUUUGUCCUCUCAAGUCUCCCUGUCGUAUCCAGAUCACAGCUGAACCCACUGGGCCUUGGCGCCAAACCUCAGCAGGGCAGCAUUGAGACUCAUGGACUAAAGGAAAGUGUUCACUCUUGCGGUCGCACUAGUGUGGAAUUCUCGGGUGUCAAGG
B5: ENSMUSG00000004113.196|Cacna1b (ssRNA)
RNA: GGGAGUUCUACAGUCCGACGAUCGCUUCGAUAUCCGCAUGCUACUGGCUCCUCUGCUCAACCAAGUGCCUGAUCUCUGGCUCUGAGCAUCGUGGAUGAGGUACGGCCUCAGGAAGCAUCGGGUGGAUUGGGUGGGAGCUGCUCAGAGCAGCACGGGGGCUUGUGUCUUAGGGACAUUGACAGUGUCCAUCAGCAUGUCAGAGAAGCAGCUGUAGUGCCCGUGUUUCUCCCUGAGUCAUGGGUUCUGAAGAAGCCAGAGCGGCACAAUGCGUGCUUGCAUGAGGCACUUUCAGCCUUUUUAAAUCUCUUGCGGUCGCACUAGUGUGGAAUUCUCGGGUGUCAAGG
B6: ENSMUSG00000061578.342|Ksr2 (ssRNA)
RNA: GGGAGUUCUACAGUCCGACGAUCGCUUCGAUAUCCGCAUGCUAUGCCCUUAAGCUAGGGUCCUUCAAGCAUCCACAGACUUAGAGUGUGGUGGUAACAUGCUUGUAAUCCUGGCACUCUGGAGGCUGAGGCAGGAGGAUAACAAGUCUAGACUAUAUAUGAUUUCUGAGGGUCUGUUAGUGAAUAAGUACCUGGAUGACAUGGGACAAGUCCCAGCCUUCCCUGCUCCUGCGCUGCUCUUCCUCUUAUGGGAUAGGGUCUAGGUCAAAUGUCACCUCUUCACUCUUGCUCUUUCCUGACCUCCCUCUUGCGGUCGCACUAGUGUGGAAUUCUCGGGUGUCAAGG
B7: ENSMUSG00000028439.70|Fam219a|208:212 (ssRNA)
RNA: GGGAGUUCUACAGUCCGACGAUCGCUUCGAUAUCCGCAUGCUAAAGGCCAGGAGGCCAAAUGUAAGCGUUGGGUGAAGGGAUCACAGGGCCGGAAGGUUGGCCCCAGCCAGUGAAGCCAUGAAUCCCCCCCAAGCCCGGCUUGGAAAGGAAGGAAAGGGGUUUUGAGAAGAAAAGGAUCCAAGCAAUGGGGGCAGUUCUCACACCUCAGAGCCCCUCUCCCCAAACCCUGUGCCAGCCCAUAUACCUAUUACACAUUUCCCCUCAUCUCCAGAUGGGAAGCCUGGCAGCGCUGUCCAAAGGGACUCUUGCGGUCGCACUAGUGUGGAAUUCUCGGGUGUCAAGG
B8: ENSMUSG00000031028.483|Tub (ssRNA)
RNA: GGGAGUUCUACAGUCCGACGAUCGCUUCGAUAUCCGCAUGCUAUGUCAAGGAAGUGUGUUGUCAGUUCACUGGAGGAGGAGCUGAGAUGUGCACCCUUUUAAAUGAACAUGGGGUGGUGAUGGUGCCUUAACAAUCUUGACACUAAGGUGAAGCAAGCAAGUAAGGUGUGUGCCUCUGGGAAGACAGGAGUCGGAAGCCAAGGUGUGUGGCAACAGUCUGGAAGAGAGCUUUUGGUAAUCAUACCGUCUUCAGUGACAAGGCAACAAUGCUGUAAAGUGGGUUUGUUUGGUUUUGUUUUUUCUCUCUUGCGGUCGCACUAGUGUGGAAUUCUCGGGUGUCAAGG
B9: ENSMUSG00000031028.479|Tub (ssRNA)
RNA: GGGAGUUCUACAGUCCGACGAUCGCUUCGAUAUCCGCAUGCUACUCCCAUGGUUCUGAGCAGGCGACUGUCAAGGAAGUGUGUUGUCAGUUCACUGGAGGAGGAGCUGAGAUGUGCACCCUUUUAAAUGAACAUGGGGUGGUGAUGGUGCCUUAACAAUCUUGACACUAAGGUGAAGCAAGCAAGUAAGGUGUGUGCCUCUGGGAAGACAGGAGUCGGAAGCCAAGGUGUGUGGCAACAGUCUGGAAGAGAGCUUUUGGUAAUCAUACCGUCUUCAGUGACAAGGCAACAAUGCUGUAAAGUGCUCUUGCGGUCGCACUAGUGUGGAAUUCUCGGGUGUCAAGG
B10: ENSMUSG00000031028.484|Tub (ssRNA)
RNA: GGGAGUUCUACAGUCCGACGAUCGCUUCGAUAUCCGCAUGCUAGGAAGUGUGUUGUCAGUUCACUGGAGGAGGAGCUGAGAUGUGCACCCUUUUAAAUGAACAUGGGGUGGUGAUGGUGCCUUAACAAUCUUGACACUAAGGUGAAGCAAGCAAGUAAGGUGUGUGCCUCUGGGAAGACAGGAGUCGGAAGCCAAGGUGUGUGGCAACAGUCUGGAAGAGAGCUUUUGGUAAUCAUACCGUCUUCAGUGACAAGGCAACAAUGCUGUAAAGUGGGUUUGUUUGGUUUUGUUUUUUCUUUCUCUCUCUUGCGGUCGCACUAGUGUGGAAUUCUCGGGUGUCAAGG
B11: ENSMUSG00000031028.482|Tub|17:22;129:135;166:172 (ssRNA)
RNA: GGGAGUUCUACAGUCCGACGAUCGCUUCGAUAUCCGCAUGCUAGGCGACUGUCAAGGAACACACAUGUCAGUUCACUGGAGGAGGAGCUGAGAUGUGCACCCUUUUAAAUGAACAUGGGGUGGUGAUGGUGCCUUAACAAUCUUGACACUAAGGUGAAGCAAGCAAGUAAGCACACACCCUCUGGGAAGACAGGAGUCGGAAGCCAAGCACACACGCAACAGUCUGGAAGAGAGCUUUUGGUAAUCAUACCGUCUUCAGUGACAAGGCAACAAUGCUGUAAAGUGGGUUUGUUUGGUUUUGUUCUCUUGCGGUCGCACUAGUGUGGAAUUCUCGGGUGUCAAGG
B12: ENSMUSG00000031028.481|Tub (ssRNA)
RNA: GGGAGUUCUACAGUCCGACGAUCGCUUCGAUAUCCGCAUGCUAUGAGCAGGCGACUGUCAAGGAAGUGUGUUGUCAGUUCACUGGAGGAGGAGCUGAGAUGUGCACCCUUUUAAAUGAACAUGGGGUGGUGAUGGUGCCUUAACAAUCUUGACACUAAGGUGAAGCAAGCAAGUAAGGUGUGUGCCUCUGGGAAGACAGGAGUCGGAAGCCAAGGUGUGUGGCAACAGUCUGGAAGAGAGCUUUUGGUAAUCAUACCGUCUUCAGUGACAAGGCAACAAUGCUGUAAAGUGGGUUUGUUUGGUCUCUUGCGGUCGCACUAGUGUGGAAUUCUCGGGUGUCAAGG
B13: ENSMUSG00000031028.480|Tub (ssRNA)
RNA: GGGAGUUCUACAGUCCGACGAUCGCUUCGAUAUCCGCAUGCUAUGGUUCUGAGCAGGCGACUGUCAAGGAAGUGUGUUGUCAGUUCACUGGAGGAGGAGCUGAGAUGUGCACCCUUUUAAAUGAACAUGGGGUGGUGAUGGUGCCUUAACAAUCUUGACACUAAGGUGAAGCAAGCAAGUAAGGUGUGUGCCUCUGGGAAGACAGGAGUCGGAAGCCAAGGUGUGUGGCAACAGUCUGGAAGAGAGCUUUUGGUAAUCAUACCGUCUUCAGUGACAAGGCAACAAUGCUGUAAAGUGGGUUUGCUCUUGCGGUCGCACUAGUGUGGAAUUCUCGGGUGUCAAGG
B14: ENSMUSG00000031028.478|Tub (ssRNA)
RNA: GGGAGUUCUACAGUCCGACGAUCGCUUCGAUAUCCGCAUGCUACUCUUUCUCCCAUGGUUCUGAGCAGGCGACUGUCAAGGAAGUGUGUUGUCAGUUCACUGGAGGAGGAGCUGAGAUGUGCACCCUUUUAAAUGAACAUGGGGUGGUGAUGGUGCCUUAACAAUCUUGACACUAAGGUGAAGCAAGCAAGUAAGGUGUGUGCCUCUGGGAAGACAGGAGUCGGAAGCCAAGGUGUGUGGCAACAGUCUGGAAGAGAGCUUUUGGUAAUCAUACCGUCUUCAGUGACAAGGCAACAAUGCUGUCUCUUGCGGUCGCACUAGUGUGGAAUUCUCGGGUGUCAAGG
B15: ENSMUSG00000031028.479|Tub|35:40;147:153;184:190 (ssRNA)
RNA: GGGAGUUCUACAGUCCGACGAUCGCUUCGAUAUCCGCAUGCUACUCCCAUGGUUCUGAGCAGGCGACUGUCAAGGAACACACAUGUCAGUUCACUGGAGGAGGAGCUGAGAUGUGCACCCUUUUAAAUGAACAUGGGGUGGUGAUGGUGCCUUAACAAUCUUGACACUAAGGUGAAGCAAGCAAGUAAGCACACACCCUCUGGGAAGACAGGAGUCGGAAGCCAAGCACACACGCAACAGUCUGGAAGAGAGCUUUUGGUAAUCAUACCGUCUUCAGUGACAAGGCAACAAUGCUGUAAAGUGCUCUUGCGGUCGCACUAGUGUGGAAUUCUCGGGUGUCAAGG
B16: ENSMUSG00000031028.482|Tub (ssRNA)
RNA: GGGAGUUCUACAGUCCGACGAUCGCUUCGAUAUCCGCAUGCUAGGCGACUGUCAAGGAAGUGUGUUGUCAGUUCACUGGAGGAGGAGCUGAGAUGUGCACCCUUUUAAAUGAACAUGGGGUGGUGAUGGUGCCUUAACAAUCUUGACACUAAGGUGAAGCAAGCAAGUAAGGUGUGUGCCUCUGGGAAGACAGGAGUCGGAAGCCAAGGUGUGUGGCAACAGUCUGGAAGAGAGCUUUUGGUAAUCAUACCGUCUUCAGUGACAAGGCAACAAUGCUGUAAAGUGGGUUUGUUUGGUUUUGUUCUCUUGCGGUCGCACUAGUGUGGAAUUCUCGGGUGUCAAGG

target: TDP-43 (Homo sapiens, UniProt Q13148 1-414); experiment: RNA Bind-n-Seq with designed 260-mer pool; 25 mM Tris-HCl, 150 mM KCl, 3 mM MgCl2, BSA (printed 500 mg/mL), 20 units/mL SUPERase IN; pH not stated; 500 nM RNA pool, 1 h, 4 C; TDP-43 5, 50, 500 nM; high values mean tight binding; conditions: protein: recombinant; tags: SBP (GST cleaved off with PreScission; pGEX-GST-SBP)
Method in brief: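 The incubation lasted 1 h at 4 °C and used 500 nM of an in vitro-transcribed 260-nt 3′ UTR oligo pool with recombinant SBP-tagged TDP-43 at 5, 50 or 500 nM immobilized on streptavidin beads. It took place in 25 mM Tris-HCl, 150 mM KCl, 3 mM MgCl2, BSA and SUPERase IN. Bound RNA was washed, eluted with biotin, converted to cDNA, PCR-amplified and sequenced to give R, each oligo's normalized abundance in the bound sample divided by that in input. Two independent protein batches provided the duplicates.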

Sequence of TDP-43 (Q13148 whole entry): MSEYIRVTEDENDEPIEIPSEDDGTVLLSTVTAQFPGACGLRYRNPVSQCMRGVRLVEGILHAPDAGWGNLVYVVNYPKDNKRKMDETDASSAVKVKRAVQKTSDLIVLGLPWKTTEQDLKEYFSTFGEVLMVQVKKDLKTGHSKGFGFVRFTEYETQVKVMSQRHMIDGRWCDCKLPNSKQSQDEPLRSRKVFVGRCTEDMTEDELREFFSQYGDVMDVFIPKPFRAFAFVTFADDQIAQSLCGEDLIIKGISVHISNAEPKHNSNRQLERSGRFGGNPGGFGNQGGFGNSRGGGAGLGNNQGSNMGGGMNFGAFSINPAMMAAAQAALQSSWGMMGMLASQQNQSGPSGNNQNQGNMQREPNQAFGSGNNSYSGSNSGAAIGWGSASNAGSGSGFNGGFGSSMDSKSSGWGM

| Binder | binding signal |
| --- | --- |
| B1 | 0.745 R (bound/input frequency ratio) |
| B2 | 1.02 R (bound/input frequency ratio) |
| B3 | 0.142 R (bound/input frequency ratio) |
| B4 | 0.294 R (bound/input frequency ratio) |
| B5 | 1.41 R (bound/input frequency ratio) |
| B6 | 0.306 R (bound/input frequency ratio) |
| B7 | 0.319 R (bound/input frequency ratio) |
| B8 | 3.98 R (bound/input frequency ratio) |
| B9 | 6.66 R (bound/input frequency ratio) |
| B10 | 4.79 R (bound/input frequency ratio) |
| B11 | 1.47 R (bound/input frequency ratio) |
| B12 | 5.19 R (bound/input frequency ratio) |
| B13 | 6.51 R (bound/input frequency ratio) |
| B14 | 2.52 R (bound/input frequency ratio) |
| B15 | 0.829 R (bound/input frequency ratio) |
| B16 | 6.54 R (bound/input frequency ratio) |
